Screen size: about 310,000 compounds; about 14,000 (4.5%) showed an effect of 50% or more. Effects have a minus sign here. The entries come from a sample that favours strong results as a whole.
Target: human ether-à-go-go-related gene (hERG) potassium channel (human, UniProt Q12809)
Assay: primary screen, population patch clamp on CHO cells stably expressing hERG; higher = less effect of the substance
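Further: peak tail current of the secondary pulse compared with the same well before compound.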

Sequence of human ether-à-go-go-related gene (hERG) potassium channel (Q12809 whole entry, looked up): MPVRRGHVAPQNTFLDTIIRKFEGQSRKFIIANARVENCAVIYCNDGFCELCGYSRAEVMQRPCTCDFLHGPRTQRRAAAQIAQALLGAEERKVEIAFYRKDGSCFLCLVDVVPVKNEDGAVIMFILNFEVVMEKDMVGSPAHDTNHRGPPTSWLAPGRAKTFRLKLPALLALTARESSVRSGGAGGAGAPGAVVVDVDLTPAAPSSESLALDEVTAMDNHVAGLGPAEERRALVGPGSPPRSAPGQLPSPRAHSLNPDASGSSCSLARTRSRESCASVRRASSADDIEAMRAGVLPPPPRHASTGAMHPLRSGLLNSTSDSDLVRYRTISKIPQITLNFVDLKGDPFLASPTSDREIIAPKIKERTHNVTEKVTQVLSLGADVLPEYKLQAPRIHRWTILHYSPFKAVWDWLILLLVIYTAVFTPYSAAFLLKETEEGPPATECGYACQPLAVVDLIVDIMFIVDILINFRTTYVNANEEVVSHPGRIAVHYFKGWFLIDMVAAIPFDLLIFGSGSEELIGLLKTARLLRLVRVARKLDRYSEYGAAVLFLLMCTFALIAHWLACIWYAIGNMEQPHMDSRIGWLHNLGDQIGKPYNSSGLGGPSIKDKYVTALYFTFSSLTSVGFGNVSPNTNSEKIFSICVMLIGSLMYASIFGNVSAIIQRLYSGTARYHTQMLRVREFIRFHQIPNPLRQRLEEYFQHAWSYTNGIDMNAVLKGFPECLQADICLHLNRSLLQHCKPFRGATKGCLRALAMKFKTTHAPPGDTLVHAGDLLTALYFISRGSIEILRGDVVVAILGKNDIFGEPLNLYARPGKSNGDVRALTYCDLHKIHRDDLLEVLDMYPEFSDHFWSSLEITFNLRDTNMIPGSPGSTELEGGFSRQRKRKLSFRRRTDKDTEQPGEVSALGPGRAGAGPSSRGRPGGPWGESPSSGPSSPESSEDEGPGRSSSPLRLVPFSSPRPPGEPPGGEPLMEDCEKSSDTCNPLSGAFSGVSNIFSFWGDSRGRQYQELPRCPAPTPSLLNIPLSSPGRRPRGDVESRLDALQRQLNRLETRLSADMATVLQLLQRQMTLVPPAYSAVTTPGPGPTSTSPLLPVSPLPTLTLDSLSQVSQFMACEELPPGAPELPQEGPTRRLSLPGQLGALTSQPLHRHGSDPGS

Compound	hERG current change (%, negative = inhibition) at 10uM
CCOC(=O)C1CCCCN1Cc1cc(OC)ccc1OC (centres unmarked)	5.17%
COc1ccc(C2=NOC(C(=O)N3CCN(C(=O)c4ccco4)CC3)C2)cc1OC (centres unmarked)	0.127%
N=c1c2c(-c3ccccc3)c(-c3ccccc3)n(Cc3ccco3)c2ncn1CCO	-71%
Cc1ccc2nc(SCC(=O)NC3CCCC3)nc(=O)n2c1	-25.1%
CC(C)NC(=O)C1CCN(C2CCN(Cc3ccc4cccc(F)c4n3)CC2)CC1	-38.6%
COc1cc(NC(=O)CCN2CCN(Cc3ccccc3)CC2)cc(OC)c1	-20.1%
O=C(NCCCN1CCOCC1)c1ccc2c(c1)N(Cc1cccc(Cl)c1)C(=O)CS2	-16.7%
CC(C)n1c(SCC(=O)Nc2nc3c(s2)CCCC3)nc2c1c(=O)n(C)c(=O)n2C	-59.2%
Cc1cc(N2CCCc3ccccc32)n2ncnc2n1	6.99%
COc1ccc2[nH]c(=O)c(CN(CC3CCCO3)C(=S)Nc3cccc(C)c3)cc2c1 (centres unmarked)	16.3%
Cc1cc(N2CCOCC2)nc2ccc(NC(=S)NCCN(C)C)cc12	13.7%
CC1(OC(=O)CCc2ccccc2)C(=O)C=C2C=C(c3ccc(C#N)cc3)N(Cc3ccccc3)C=C2C1=O (centres unmarked)	-51.9%
Cc1cccn2c(=O)nc(SCC(=O)Nc3ccc4c(c3)OCO4)nc12	-5.58%
O=C(N/N=C/c1ccoc1)c1cccc([N+](=O)[O-])c1	9.75%
Cc1ccc(CNC(=O)CCCOc2cc(=O)n(C)c3ccccc23)o1	-17.9%
Oc1ccc(-c2csc(NCc3ccco3)n2)cc1	-10.2%
CCC(C)Nc1nc2c(c(=O)n(C)c(=O)n2C)n1Cc1ccc(Cl)cc1 (centres unmarked)	-7.45%
Cc1ccc(-c2nnn(CC(=O)N(Cc3ccc(F)cc3)C(C(=O)NC3CCCC3)c3ccncc3)n2)o1 (centres unmarked)	-12.4%
CNCCc1ccc(O)c(O)c1.Cl	12.7%
CN(C(=O)c1ccnn1C)C1CCCN(Cc2ccccc2F)C1 (centres unmarked)	15.2%
CCCCCC(=O)NNC(=O)Cc1ccc([N+](=O)[O-])cc1	-1.38%
CCCCOCCCNC(=O)c1c(-c2ccccc2)noc1C	3.4%

Compound	hERG current change (%, negative = inhibition) at 10uM
Cc1ccc(C(=O)N/C(=C\c2cccs2)C(=O)NCC2CCCO2)cc1C (centres unmarked)	6.35%
CCCCCCCCCCOC(=O)Cn1c(COc2ccc(Cl)cc2)[n+](C)c2ccccc21.[Cl-]	-76.2%
CCc1ccc(OCC2c3cc(OC)c(OC)cc3CCN2C(C)=O)cc1 (centres unmarked)	-11.5%
Cc1nn(C(C)C(=O)NCCCN2CCCCC2C)c(=O)c2c1sc1ccccc12 (centres unmarked)	-5.22%
CCSc1nnc(NC(=O)CSc2nc3c(c(=O)n2CC)SC(C)C3)s1 (centres unmarked)	6.95%
COc1ccc(F)cc1C(=O)C1CCCN(Cc2ccc(Oc3ncccn3)cc2)C1 (centres unmarked)	-64.2%
CCOCCCn1c(=NC(=O)c2cccs2)c(C#N)cc2c(=O)n3cccc(C)c3nc21	-74.1%
c1ccc2[nH]c(CN3CCCCC3)nc2c1	1.41%
CCN1C(=O)S/C(=C/c2ccc(Oc3ccc([N+](=O)[O-])cn3)c(OC)c2)C1=O	9.24%
COc1ccc(C2CC(c3ccccc3)Nc3nc(NC(=O)c4cccs4)nn32)cc1 (centres unmarked)	-52%
CCOc1ccccc1NC(=O)Nc1ccc(OC)nc1	14.7%
CC(NC(=O)OCc1ccccc1)c1ccccc1 (centres unmarked)	-22.9%
O=C(CSc1nc2c(c(=O)n1-c1ccc(F)cc1)SCC2)Nc1ccc2c(c1)OCO2	-2.35%
COc1cccc(Nc2ncc(C(=O)O)c3ccccc23)c1	-1.48%
CCC(NC(=O)c1ccccc1O)c1ccccc1 (centres unmarked)	-33.3%
CC(C)=CCN1CCN(Cc2cccc3nccnc23)CC1CCO (centres unmarked)	-8.42%
O=C(CN1CCC(n2nnc3cc(F)ccc32)CC1)NC1CCCCC1	-32.8%
O=C(N/N=C\c1ccc(F)cc1)c1cc(OCC(F)(F)F)ccc1OCC(F)(F)F	-21%
CN1CCN(C(=S)SCC(=O)Nc2ccc(Cl)cc2C(=O)c2ccccc2)CC1	-29.8%
NNC(=O)c1cccc(S(=O)(=O)Nc2cccc(C(F)(F)F)c2)c1	1.4%
C=CCOc1ccccc1CN1CCC(n2nccc2NC(=O)C2CCOC2)CC1 (centres unmarked)	-21.5%
CC(C)Cc1nnc(NC(=O)CCC(=O)N2CCN(c3ccc([N+](=O)[O-])cc3)CC2)s1	-72.3%

Compound	hERG current change (%, negative = inhibition) at 10uM
CCN(CC)S(=O)(=O)c1ccc(N2CCOCC2)c(NC(=S)NC(=O)c2ccco2)c1	-66.5%
COC(=O)C1=C(c2ccc(F)cc2OCc2ccccc2)C[C@@H]2CC[C@H]1N2C(=O)NCC1CC1	-51.5%
Cc1ccc2c(c1)-c1c(cnn1CC(=O)N(Cc1ccco1)C1CCCCC1)CO2	-13%
c1ccc(-c2cn(-c3ccccc3)c3ncnc(NCCCN4CCOCC4)c23)cc1	-60.6%
O=C(Cn1cc2c(n1)CCCCC2)NC1CCN(Cc2ccccc2)CC1	-58.5%
COc1ccc(S(=O)(=O)N(CC(N)=O)C2CCCCC2)cc1Cl	4.39%
CCOC(=O)C1(Cc2ccccc2)CCCN(C(=O)c2cnn(CC)c2)C1 (centres unmarked)	10.1%
CC1=CC(=C2C(=O)NC(=S)NC2=O)C=C(C(F)(F)F)N1CCc1ccccc1	12.9%
O=C(Nc1ccccc1N1CCCC1)c1ccc2ccccc2c1	8.73%
Cc1ccc(C)c(C2=CSC3=NS(=O)(=O)CCN23)c1	12.3%
Cc1cc[n+](CC[n+]2ccc(C)cc2)cc1.[Br-]	16.7%
O=C(NCCN1CCN(C(=O)c2ccc([N+](=O)[O-])cc2)CC1)C(=O)NCc1ccccc1	-78.9%
O=C(c1cn(-c2ccccc2)nc1-c1cccnc1)N1CCN(S(=O)(=O)c2ccccc2F)CC1	-70.5%
O=C(NCc1ccco1)c1ccc2c(=O)n(CC3CCCO3)c(=S)[nH]c2c1 (centres unmarked)	-1.68%
Cc1ccc(OCC(=O)c2ccc3c(c2)CCCC3)cc1C	4.7%
CC(=O)Nc1ccc(OCCC[n+]2cccc(C(=O)[O-])c2)cc1	12.5%
CCc1ccc(NC(=O)C2CCN(S(=O)(=O)c3ccc4[nH]c(=O)ccc4c3)CC2)cc1	3.6%
Cc1ccc(OCC(=O)Nc2ccc3c(c2)nc(CCN2CCOCC2)n3C)cc1	-51.3%
Cc1cc(NC(=O)CSCC(=O)N2CCN(c3cccc(C(F)(F)F)c3)CC2)no1	-11.3%
COc1ccc(-n2cnc3c(sc4nc(N5CCOCC5)c5c(c43)CCCC5)c2=O)cc1	21.3%
CCc1cc(=O)oc2cc(C)cc(OC(C)C(=O)NCCN3CCOCC3)c12 (centres unmarked)	4.16%
Cn1c(SCC2CCCO2)nnc1-c1cccc([N+](=O)[O-])c1 (centres unmarked)	8.76%

Compound	hERG current change (%, negative = inhibition) at 10uM
Clc1ccc(CSc2nnc(-c3ccccn3)n2Cc2ccco2)c(Cl)c1	-5.15%
O=C(N/N=C/c1ccsc1)c1ccc2ccccc2n1	-2.2%
Br.COC(=O)CN1C(C)=Nc2ccc(Br)cc2C1c1ccccc1 (centres unmarked)	-49.1%
Cc1ccc(C(=O)NNC(=O)/C=C\C(=O)O)cc1	6.41%
Cc1ccc(C)c(S(=O)(=O)N2CCCC2CNC(=O)C(=O)NC2CC2)c1 (centres unmarked)	-0.659%
O=C(CC1C(=O)CCCC1=O)c1ccccc1	25.1%
Cc1ccc(-n2c(=O)[nH]cc(C(=O)Nc3ccc4c(c3)OCCO4)c2=O)cc1C	-5.33%
O=C1N(Cc2cccc(Cl)c2)C[C@@H]2C[C@@H](c3cccc4ncccc34)N3CCC[C@@]123	-48.8%
CC(O)CNCc1ccc(Cl)cc1Cl.Cl (centres unmarked)	12.3%
COc1ccccc1NC(=O)CSc1nnc(C2CCCCC2)n1N	5.54%
CN(CCOc1ccc(Cl)cc1)C(=O)Cc1ccc(S(=O)(=O)N2CCOCC2)s1	-73.1%
CCOc1ccccc1OCCNC1CCCC1	8.26%
Cc1ccc(S(=O)(=O)NC2(C(F)(F)F)NC(=O)N(c3ccc(F)cc3)C2=O)cc1 (centres unmarked)	9.68%
O=C(NCCCO)/C(=C/c1ccc(-c2cccc([N+](=O)[O-])c2)o1)NC(=O)c1ccccc1	-31.5%
O=C(CNC(=O)c1ccco1)NCC(=O)OCc1cccc(C(=O)Oc2ccccc2)c1	-3.88%
O=C(c1cccs1)N(C(=O)c1cccs1)c1ccccn1	9.68%
O=C(O)CN1C(=O)/C(=C/c2ccccc2Br)Oc2ccccc21	4.16%
COc1cccc2cc(C(=O)Nc3cc(C)cc(C)c3)/c(=N/NS(=O)(=O)c3ccccc3)oc12	19.5%
N=c1c(S(=O)(=O)c2ccc(F)cc2)cc2c(=O)n3ccccc3nc2n1CC1CCCO1 (centres unmarked)	-40.8%
Cc1ccc(NC(=O)NC(=O)CSc2nnc(-c3ccc(Cl)cc3Cl)n2N)c(C)c1	-6.38%
